Assay results: PubChem BioAssay (NCI)
About 79,000 compounds went through this panel and 15% of them were active in at least one assay; those are over-represented in the sample as a whole. Active and inactive are the calls of the source. No stated cut-off is given here; in the data, active means growth inhibition above about 70%; inactive means the rest.

Tests used:
[1] = NCI Yeast Anticancer Drug Screen. Data for the rad50 strain (AID 155);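 further: 0% = growth of vehicle-only cultures of the same strain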; details: S. cerevisiae rad50 strain growth inhibition; at 50.0 µM; stronger effect = higher value
Summary of the method: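 Cells are treated with compound, grown, and their growth is then scored against vehicle-only cultures of the same repair-deficient yeast strain.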

[2] = NCI Yeast Anticancer Drug Screen. Data for the mec2-1 strain (AID 157); details: S. cerevisiae mec2-1 strain, at 50.0 µM, stronger effect = higher value
Summary of the method: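 Using mec2-1 yeast: add compound, measure growth, express inhibition versus vehicle-treated cultures.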

[3] = NCI Yeast Anticancer Drug Screen. Data for the sgs1 mgt1 strain (AID 161);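 further: 0% = growth of cultures given vehicle only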; details: S. cerevisiae sgs1 mgt1 strain, at 50.0 µM, stronger effect = higher value
Summary of the method: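 Percent growth inhibition was derived by comparing compound-exposed mutant yeast with vehicle-exposed cultures. The strain carries alterations in DNA damage repair.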

[4] = NCI Yeast Anticancer Drug Screen. Data for the cln2 rad14 strain (AID 165);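 further: 0% = growth equal to vehicle treated cultures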; details: S. cerevisiae cln2 rad14 strain, at 50.0 µM, stronger effect = higher value
Summary of the method: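 Yeast strain cln2 rad14, bearing defects in cell cycle control and DNA repair, serves as the test system; values reflect growth inhibition compared with vehicle.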

[5] = NCI Yeast Anticancer Drug Screen. Data for the bub3 strain (AID 167); details: S. cerevisiae bub3 mutant strain, at 50.0 µM, stronger effect = higher value
Summary of the method: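 Part of a panel of yeast mutants defective in DNA damage repair or cell cycle regulation. Each strain is grown with compound, and inhibition is calculated relative to solvent-treated cultures.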

[6] = NCI Yeast Anticancer Drug Screen. Data for the mlh1 rad18 strain (AID 175); details: S. cerevisiae mlh1 rad18 strain growth inhibition; at 50.0 µM; stronger effect = higher value
Summary of the method: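 Steps: expose repair-defective yeast to compound; measure growth; express inhibition against vehicle-treated controls.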

Measured: growth inhibition

O=C(CN1CCCc2ccccc21)c1ccccc1
inactive: [1] 6.75% | [2] 6.7% | [3] 4.55% | [4] 10.3% | [5] 19% | [6] 10.4%

N#CSCCOCCOC(=O)NC1CCCCC1
inactive: [1] 10.2% | [2] 4.75% | [3] 14.7% | [4] 5.25% | [5] 16.2% | [6] 14.6%

Cc1nc(Nc2ccccc2C)c2ccsc2n1
active: [4] 75%
inactive: [1] 41.3% | [2] 49.5% | [3] 43.2% | [5] 51.2% | [6] 48%

COc1cccc(C2c3cc4c(cc3OC(C)(O)C2C)OCO4)c1OC (stereo not given)
inactive: [1] 22.6% | [2] 4.05% | [3] 39.5% | [4] 13.9% | [5] 24.8% | [6] 21.6%

C=CCc1cc(OC)c(O)c(C(=O)OCC)c1
inactive: [1] -2.35% | [2] -12.8% | [3] -3.25% | [4] 1.3% | [5] 7.65% | [6] -2.15%

O=C1c2ccccc2C(=O)N1C/C(Cl)=C/Cl
inactive: [1] -21.9% | [2] -6.5% | [3] -11.4% | [4] -3.65% | [5] 8.75% | [6] -22.6%

COc1ccc(/C(O)=C/c2nc3cccc([N+](=O)[O-])c3[nH]c2=O)cc1
inactive: [1] 20.2% | [2] -14.8% | [3] 2.3% | [4] -14.1% | [5] -35.4% | [6] 17.7%

O=C1c2ccccc2-c2cccc3ccc(-c4ccccc4)c1c23
inactive: [1] 4.85% | [2] 1.9% | [3] -10.2% | [4] -2.85% | [5] -7.25% | [6] 12.5%

N#CC(C#N)c1c(F)c(F)c(C(F)(F)F)c(F)c1F
inactive: [1] 10.4% | [2] -4.6% | [3] 34.9% | [4] -8.95% | [5] -9.9% | [6] -0.65%

CC(C)(Br)CS(=O)(=O)c1ccccc1
inactive: [1] 38.1% | [2] 5.85% | [3] 29.1% | [4] -20.2% | [5] 14.1% | [6] 29.5%

CCOC(=O)CCC1CCCCC1
inactive: [1] -1.1% | [2] -8.15% | [3] -19.4% | [4] 0.65% | [5] -3.2% | [6] 8.15%

NC(Cc1ccccc1)=NCC(=O)O
inactive: [1] -40.5% | [2] -7.9% | [3] -29.4% | [4] -79.9% | [5] -19.7% | [6] -25.2%

C=CCC12CCC(=O)[C@@]1(C)CC=C(O)C2=O (stereo not given in full)
inactive: [1] 8.6% | [2] -2.8% | [3] 17.2% | [4] -18.2% | [5] 0.6% | [6] 0.9%

Nc1cc(C(=O)O)ccc1Cl
inactive: [1] -9.7% | [2] -8.1% | [3] -18.9% | [4] -88.8% | [5] -12.2% | [6] -5.4%

CC(C)(O)C1OCC(C2CCC3(C)C4=CCC5C(C)(C)C(O)CCC5(C)C4CCC23C)CC1O (stereo not given)
inactive: [1] 23.7% | [2] 27.6% | [3] 34.8% | [4] 42.6% | [5] 21.5% | [6] 4.75%

CCCC1CCCC12CCc1ccccc1C2=O (stereo not given)
inactive: [1] 15.3% | [2] -6.15% | [3] -11.1% | [4] 10.1% | [5] -5.8% | [6] 1.15%

O=C(c1ccccc1)[C@H]1Nc2ccc(Cl)cc2[C@H]2c3ccccc3O[C@H]21
inactive: [1] 33.9% | [2] -6.7% | [3] 12.4% | [4] 18.8% | [5] -1.45% | [6] 2.5%

CCN(CC)CCC(=O)O[C@H]1CC[C@H](CC(C)[C@H]2CC(=O)C(C)C=C(C)[C@H](OC(=O)CCN(CC)CC)C(OC)C(=O)[C@@H](C)CC(C)/C=C/C=C/C=C(C)C(OC)CC3CC[C@H](C)[C@](O)(O3)C(=O)C(=O)N3CCCCC3C(=O)O2)CC1OC (stereo not given in full)
active: [1] 89.6% | [2] 91.8% | [3] 92.8% | [4] 89.3% | [5] 91.5% | [6] 86.5%

CC1=C(C(=O)NCc2ccccc2)C(/C=C/c2ccccc2)C(C(=O)NCc2ccccc2)=C(C)N1
inactive: [1] 46% | [2] 16.1% | [3] 23.7% | [4] -22.1% | [5] 4.55% | [6] 34.3%

c1cc(C[S+]2CCCC2)ccc1C[S+]1CCCC1
inactive: [1] -17.9% | [2] -30.9% | [3] -32% | [4] -21.1% | [5] -12.4% | [6] -22.3%

CC(C)=Nn1cnc(C(=N)C#N)c1N
inactive: [1] 22.9% | [2] 3.5% | [3] -0.9% | [4] 14.5% | [5] 4.8% | [6] -7.45%

CCOC(=O)c1[nH]c2nc(N)ncc2c(=O)c1C
inactive: [1] -0.15% | [2] -0.95% | [3] -0.15% | [4] 43.6% | [5] 12.8% | [6] 11.7%

CCc1cc(-c2ccc(OC)cc2)c(C#N)c(=S)n1C1OC(CO)C(O)C(O)C1O (stereo not given)
inactive: [1] 4.9% | [2] -3.5% | [3] 6.4% | [4] 0.7% | [5] 3.35% | [6] 7.7%

O=c1[nH]cnc2c1cnn2-c1ccccc1
inactive: [1] 17.1% | [2] 5.3% | [3] 9.7% | [4] 3.85% | [5] -2.05% | [6] 22.4%

CC1OC(n2ccc3ccc([N+](=O)[O-])cc32)C(O)C(O)C1O (stereo not given)
inactive: [1] -5.2% | [2] -3.85% | [3] -32.7% | [4] -12.2% | [5] -27.8% | [6] -21.4%

N#Cc1ccc(NC(=O)C(CC(=O)OCc2ccccc2)NC(=O)OCc2ccccc2)cc1 (stereo not given)
inactive: [1] -2.75% | [2] 4.65% | [3] 3.85% | [4] 7.3% | [5] 50.8% | [6] -8.05%

NC(N)=NS(=O)(=O)c1ccc(Nc2c3ccccc3nc3c(C(=O)N4CCN(CCO)CC4)cccc23)cc1
inactive: [1] -0.4% | [2] -7.8% | [3] 2.95% | [4] 22.4% | [5] -5% | [6] -11.2%

O=[n+]1c2c(n([O-])c3cc(Cl)c(Cl)cc31)CCCC2
inactive: [1] 11.8% | [2] 11.2% | [3] 17.5% | [4] -2% | [5] 25.9% | [6] 4.9%

CC(Oc1ccc2ccccc2c1I)C(=O)O (stereo not given)
inactive: [1] 27.9% | [2] 12.8% | [3] 37.8% | [4] 18.6% | [5] 57.4% | [6] 36.8%

O=C(NC12CC3CC(CC(C3)C1)C2)C(O)C(O)C(O)C(O)CO (stereo not given)
inactive: [1] -16.6% | [2] -1.75% | [3] 20.1% | [4] 0.9% | [5] 5.6% | [6] 2.65%

Cc1cc(Cc2cc(C)c(NC(=O)C(=O)C3CCC4=C(SC5C=CC=CC5N4)C3=O)c(C(C)C)c2)cc(C(C)C)c1NC(=O)C(=O)C1CCC2=C(SC3C=CC=CC3N2)C1=O (stereo not given)
inactive: [1] -15.8% | [2] -13.6% | [3] -8.1% | [4] 15.2% | [5] 15.3% | [6] -28.1%

O=C(O)CCC(NC(=O)/C(=C/c1ccccc1)NC(=O)c1ccccc1)C(=O)O (stereo not given)
inactive: [1] 4.8% | [2] 6.55% | [3] 31% | [4] 8.75% | [5] 18.2% | [6] -10.4%

CCCCCC(=O)Oc1c(C(C)CC)cc([N+](=O)[O-])cc1[N+](=O)[O-] (stereo not given)
active: [1] 97.5% | [2] 97% | [3] 98.5% | [4] 97.7% | [5] 97.3% | [6] 98.2%

CCCNCC(O)c1cc(C(F)(F)F)nc2c(C(F)(F)F)cccc12 (stereo not given)
inactive: [1] 29.4% | [2] -0.15% | [3] 2.25% | [4] -25.4% | [5] 0.6% | [6] 19.1%

CN(C)CCCN1C=CC(=C2C(=O)c3ccccc3C2=O)C=C1
inactive: [1] 3.1% | [2] 20.8% | [3] 10.3% | [4] 34.9% | [5] 8.5% | [6] -0.95%

c1ccc(Nc2ccc3ccccc3n2)cc1
inactive: [1] 40.6% | [2] 4.75% | [3] 40.5% | [4] 14% | [5] -1.8% | [6] 16.4%

CCCCCCCCC(Cl)C(Cl)CCCCCCCC(=O)OC (stereo not given)
inactive: [1] -30.2% | [2] -33% | [3] -20.3% | [4] -13.8% | [5] -5.15% | [6] -22.1%

CC(C)C(C(N)=O)C(C)C
inactive: [1] 3.6% | [2] -6.4% | [3] -3.65% | [4] 10.7% | [5] 0% | [6] -1.2%

O=C(O)c1ccccc1-c1ccccc1C(=O)O
inactive: [1] -3.95% | [2] -9.6% | [3] -10.9% | [4] -41.2% | [5] -1.8% | [6] 9%

CCCCCCCSCC1OC(n2cnc3c(N)ncnc32)C(O)C1O (stereo not given)
inactive: [1] 3.35% | [2] 11.1% | [3] 11.4% | [4] 5.5% | [5] 3.1% | [6] 9.3%
